Bioassay records deposited in PubChem by National Center for Advancing Translational Sciences (NCATS).
PNC assembly inh – blocks assembly of the perinucleolar compartment; PC3M PTB-GFP, PNC prevalence imaging, 16 h; active compounds read low; activity change (PNC), negative = inhibition, % at 10 µM; hit rate 3.1% among 140,000;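 active = readout at or below -70, meaning at least 70% loss of cells showing the perinucleolar compartment, a nuclear body marking cancer cells; inconclusive = readout between -30 and a set limit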;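 also: plate controls were DMSO wells for no effect and camptothecin positive control wells for full effect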
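PC3M cells stably expressing PTB-GFP, 750–1000 cells/well, treated 16 h at 37 °C with compound (23 nl of library stock), in duplicate. After paraformaldehyde fixation and Hoechst stain, imaged at 20x; PNC prevalence scored by image analysis.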
HTT ATP protect – cytoprotection in Huntington HTT-Q103 PC12 cell model. PC12 HTT-Q103 induced, cytoprotection, ATP luminescence, 40 h. Potency, µM (titrated, usually from 56.4 µM), for the others: cytoprotection (ATP increase), hits mostly activators. hit rate 0.14% among 230,000; also: potency is read from the fitted curve at half-maximal effect; % of control where 0% means no effect; nearly all actives have a fitted effect of over 45% in size
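Rat PC12, Q103 Htt exon1-GFP fusion, ecdysone promoter; tebufenozide inducer 100 nM final; compound titration; qHTS, 1500 cells/well; ATPlite luminescent read.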
HTT aggregate – mutant huntingtin aggregation inhibition; PC12 HttQ103-GFP aggregates, Acumen cytometry, 40 h; AID 1688; hit rate 1.1% among 220,000; Potency, µM (top dose mostly 46.1 µM), inactives show at the highest dose activity change, negative = inhibition, most hits filed as inhibitors; also: potency is read from the fitted curve at half-maximal effect; % is scaled to controls: 0 for no effect and ±100 for the full control effect; nearly all actives have a fitted effect of over 60% in size
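Aggregate formation scored by laser-scanning cytometer (488 excitation, 500–530 emission) in lysed PC12 cells expressing Q103-GFP after 100 nM tebufenozide induction; library tested in dose series, with ATPLite reagent added in the multiplex.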
Starred values were filed as active, the others as inactive; ? = inconclusive; / = no result given; ! = not active in a repeat; [ ] = another dose, or the depositor's remark. Only a selection was taken, and hits are over-represented in it overall. Unless noted, calls follow the shape of the dose curve; as a rule, active = well fitted curve in the direction sought with a large enough effect; inconclusive = small, poorly fitted or top-dose-only effect, or another doubt; inactive = no such curve, though single readings can be large; an effect the other way counts as inactive or inconclusive.

SMILES	PNC assembly inh	HTT ATP protect	HTT aggregate
Cc1ccc(N)cc1Cl	/	3%	/
Cc1nn(Cc2ccccc2)c(C)c1C(=O)NC1CCCc2ccccc21 (stereo not drawn)	-8	3%[10 µM]	-9%
COc1ccc(OCC(=O)N2CCN(Cc3ccc(SC)cc3)CC2)cc1	/	-1%[10 µM]	-24%[9.22 µM]
CCc1nnc(NS(=O)(=O)c2ccc(N=Cc3c(O)n(-c4ccc(Cl)cc4)c(=O)[nH]c3=O)cc2)s1	/	/	-3%
c1ccc(C2(c3ccccc3)CC2C2=NCCN2)cc1 (stereo not drawn)	/	-12%	4%
CC(C)=CC1C(C(=O)OCc2cccc(Oc3ccccc3)c2)C1(C)C (stereo not drawn)	/	?	0%
O=C1CC(=O)N(c2ccc(Cl)cc2Cl)C(=O)N1	-127*	15%	-3%
CC(C)(OOC(C)(C)c1ccccc1)c1ccccc1	/	-8%	/
CC(=O)OC(C)(C)/C=C/C(=O)[C@](C)(O)[C@H]1[C@H](O)C[C@@]2(C)[C@@H]3CC=C4[C@H](C[C@H](O)C(=O)C4(C)C)[C@]3(C)C(=O)C[C@]12C	-115*	/	?
CC(=O)/C=C/c1ccccc1	/	-16%	/
Cc1cc(N2C(=O)C3CCCN3C2c2cccc(Cl)c2)no1 (stereo not drawn)	18	-11%[1.9 µM]	-20%
CCOP(=O)(Cc1cc(C(=O)CC)c(C)o1)OCC	/	/	0.01µM*
CCC(=NCc1ccc2c(c1)OCO2)c1c(O)n(C)c(=O)n(C)c1=O	?	-25%[0.074 µM]	20µM*
C#CCOC(=O)C1=CCCN(C)C1	/	29%	/
COP(=O)(OC)OC=C(Cl)Cl	/	-7%	-8%
CCC(=NCCOc1ccc(Cl)cc1)c1c(O)n(C)c(=O)n(C)c1=O	48	-23%	11µM*
O=c1[nH]c(=O)n(Cl)c(=O)n1Cl	/	14µM*	2%
O=P(NS(=O)(=O)c1ccc(Cl)cc1)(Oc1ccccc1)Oc1ccccc1	-100*	2%[10 µM]	-1%
CCn1nc(-c2cccs2)nc2c(=O)n(C)c(=O)nc1-2	?	-92%[10 µM]	18µM*
CC(=O)Nc1ccc(OC(=O)N(C)c2ccccc2)cc1	?	-1%	-8%
COc1cccc(C2(O)CCN(Cc3ccncc3)CC2)c1	/	4%[10 µM]	-8%[9.22 µM]
CC(=NCc1ccc2c(c1)OCO2)c1c(O)n(C)c(=O)n(C)c1=O	?	-25%[10 µM]	-9%
CCN1C[C@@]2(COC)C3[C@@H](OC)C4[C@@H]1[C@@]3(C1C[C@@]3(O)[C@H](OC(=O)c5ccccc5)C1[C@]4(OC(C)=O)[C@@H](O)[C@@H]3OC)[C@@H](OC)C[C@H]2O (stereo partly drawn)	/	7%[1.9 µM]	/
COc1cccc2c1C(=O)c1c(O)c3c(c(O)c1C2=O)C[C@@](O)(C(=O)CO)C[C@@H]3O[C@H]1C[C@H](N)[C@H](OC2CCCCO2)[C@H](C)O1 (stereo partly drawn)	/	-80%	4µM*
Cc1nn(Cc2ccccc2Cl)c(C)c1C(=O)OCC(=O)NC1CCCC(C)C1C (stereo not drawn)	?	-21%[10 µM]	-7%
SMILES	PNC assembly inh	HTT ATP protect	HTT aggregate
CCCCCCCCCCCCCl	/	7%	/
O=c1[nH]c(=O)n(C2CCCCC2)c(O)c1C=Nc1ccc(N2CCOCC2)cc1	-97*	-1%[10 µM]	-8%
O=C/C=C/c1ccccc1	/	10%	23%
CCOc1ccc2nc(N=Nc3c(O)[nH]c(=S)[nH]c3=O)sc2c1	/	-82%	-7%
C[C@@H]1CC[C@H]2[C@@H](C)C(=O)O[C@@H]3OC4(C)CC[C@@H]1C32OO4 (stereo partly drawn)	/	-154%	3.2µM*
CCC(=NCCc1c[nH]c2ccccc12)c1c(O)n(C)c(=O)n(C)c1=O	9	-28%	7.9µM*
CCOc1ccc(N=Cc2c(O)n(-c3cc(C)cc(C)c3)c(=O)[nH]c2=O)cc1	/	-7%[10 µM]	7%[9.22 µM]
S=C1NCCN1	-85*	-21%	-6%
Oc1cc(Cl)ccc1Oc1ccc(Cl)cc1Cl	/	7.1µM*	/
CC[n+]1c(-c2ccccc2)c2cc(N)ccc2c2ccc(N)cc21	/	-155%	14µM*
CCC(=NCCc1c[nH]c2ccccc12)c1c(O)n(-c2ccc(C)cc2)c(=O)[nH]c1=O	-6	-23%[10 µM]	?
N#CCCn1cc(C(=O)Nc2ccccc2Br)c(-c2ccc3c(c2)OCCO3)n1	18	-7%[10 µM]	11%
COc1ccc(C(=O)C2CCCN(Cc3ccccn3)C2)c(OC)c1 (stereo not drawn)	/	4%[10 µM]	0%[9.22 µM]
CCCn1nc2ccccc2c1P(=O)(N1CCOCC1)N1CCOCC1	-90*	-20%[10 µM]	12%
CCC12CN3CCN(CC(C3)C1O)C2 (stereo not drawn)	-16	-24%[10 µM]	0%
COc1ccc(CCNCc2cccc(C(F)(F)F)c2)cc1OC	/	/	10%
